PubChem BioAssay (NCI)
This is part of a sample that, as a whole, favours compounds with a hit. Of some 83,000 tested, about 20% had one in any assay.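 Step 1: grow cells in 96-well plates. Step 2: add test compound at a single concentration. Step 3: incubate 48 h. Step 4: record percent growth.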 A number with no mark means an inactive call. Active and inactive are the calls of the source. Rule for the calls: active = growth percent below 10; inactive = the rest.

Legend:
Experiment in all cases: NCI-60 one-dose screen, 48 h (100 = growth as untreated, 0 = no growth, -100 = all killed)
Details in all cases: 10 µM unless noted
HCT-15 colon = tested on: HCT-15 colon
SNB-75 CNS = tested on: SNB-75 CNS
SNB-19 CNS = tested on: SNB-19 CNS
U251 CNS = tested on: U251 CNS
PC-3 prostate = tested on: PC-3 prostate
SK-MEL-5 melanoma = tested on: SK-MEL-5 melanoma
UACC-62 melanoma = tested on: UACC-62 melanoma
LOX IMVI melanoma = tested on: LOX IMVI melanoma
SK-MEL-28 melanoma = tested on: SK-MEL-28 melanoma

SMILES	growth (HCT-15 colon)	growth (SNB-75 CNS)	growth (SNB-19 CNS)	growth (U251 CNS)	growth (PC-3 prostate)	growth (SK-MEL-5 melanoma)	growth (UACC-62 melanoma)	growth (LOX IMVI melanoma)	growth (SK-MEL-28 melanoma)
Cc1nc2sc(C(=O)Nc3cccc(Cl)c3C)c(N)c2cc1C(C)O (stereo not given)	16.4%	13.9%	22.4%	17.7%	13.3%	9.62% (active)	30.7%	29.9%	62.1%
COc1ccc2cc(/C=C3\N=C(c4cc(OC)c(OC)c(OC)c4)OC3=O)c(OC)nc2c1	99.4%	98.3%	94.6%	92.8%	93.6%	103%	89.7%	102%	110%
COc1ccc(NC(=O)c2ccc(Nc3ncnc4[nH]c(C)c(C)c34)cc2)cc1	103%	93.5%	105%	101%	109%	98.6%	99.6%	104%	102%
Cn1nc(C(F)(F)F)c(-c2cc(C(F)(F)F)cc(C(F)(F)F)c2)c1-c1ccc(OCc2ccc(Cl)cc2)cc1O	7.5% (active)	4.92% (active)	22.6%	6.17% (active)	10.7%	-36.6% (active)	3.02% (active)	6.23% (active)	28%
N#Cc1ccc(N2Cc3cc(Cl)ccc3OC3=C2C(=O)N(Cc2ccc(F)cc2)C3=O)cc1	-54.9% (active)	-3.4% (active)	57.8%	-61.1% (active)	11.8%	-33.1% (active)	-41.1% (active)	-93% (active)	-64.1% (active)
Cn1c2ccccc2c2c(OC(=O)c3ccccc3)c3c(nc21)-c1ccccc1C3	105%	90.8%	105%	107%	87.3%	96.6%	92.5%	88.3%	111%
CCCCC1=c2c([nH]c3ccc(OC)cc23)=NC2C=CC=NC12 (stereo not given)	84.2%	92.9%	104%	103%	86.1%	84.3%	–	91.4%	112%
Nc1ccccc1NS(=O)(=O)c1ccc(Cl)cc1	102%	81.8%	96.6%	101%	91.5%	94.4%	91.4%	92.1%	96.8%
O=C(Nc1cc(Nc2ncccc2-c2ncnc3nc[nH]c23)ccc1F)c1cc(C(F)(F)F)cc(C(F)(F)F)c1	-67% (active)	-39.5% (active)	13.7%	-12.1% (active)	–	-17.5% (active)	-23.6% (active)	-69.4% (active)	-66.1% (active)
O=C1C(=O)c2c(nc3ccc(C(F)(F)F)cn23)-c2ccccc21	-67.4% (active)	-97% (active)	-84.4% (active)	-96% (active)	-85% (active)	-99.2% (active)	-82.4% (active)	-65.4% (active)	-84.3% (active)
N#C/C(=C/c1ccc(O)c([N+](=O)[O-])c1)c1nc(-c2ccc([N+](=O)[O-])cc2)cs1	24.7%	80.5%	34.5%	22.1%	29.9%	5.51% (active)	-17.2% (active)	38.2%	35.5%
C=C(C)[C@@H]1CC[C@]2(C(=O)N=C=S)CC[C@]3(C)[C@H](CC[C@@H]4[C@@]5(C)CCC(=O)C(C)(C)[C@@H]5CC[C@]43C)[C@@H]12	20.3%	43.6%	28.1%	23.9%	20.8%	77.7%	44.5%	41.4%	66%
CN(C)[C@@H]1C(=O)C(C(N)=O)=C(O)[C@@]2(O)C(=O)C3=C(O)c4c(O)cc(CN5CCc6ccccc6C5)c(Cl)c4C[C@H]3C[C@@H]12	-75.1% (active)	-79.1% (active)	-82.2% (active)	-95.7% (active)	-85.5% (active)	-94.2% (active)	-89.5% (active)	-87.2% (active)	-86.6% (active)
C=C1C(=O)O[C@H]2[C@H]1CC/C(COC(=O)c1c[nH]c3ccccc13)=C\CC[C@@]1(C)O[C@@H]21	-69.5% (active)	-2.2% (active)	-40.3% (active)	-81.2% (active)	-52.1% (active)	-98.2% (active)	-69.1% (active)	-94.8% (active)	-63.8% (active)
COC1=CC2C=C(C3N(c4ccccc4)NC(=O)[C@@H]4CCCN34)C(=O)NC2C=C1 (stereo not given in full)	101%	85%	104%	110%	102%	102%	104%	92.8%	108%
COc1ccc2[nH]c(=O)c(/C=C/C(=O)/C=C/c3ccc(O)c(OC)c3)cc2c1	2.08% (active)	59.8%	36.3%	-13% (active)	9.53% (active)	9.36% (active)	10.8%	-36% (active)	16.8%
CCC[S@@](=O)c1ccc2nc(NC(=O)OC)[nH]c2c1	68.3%	82.6%	87.6%	82.2%	78.4%	83.3%	72.7%	90.2%	89.3%
CCN1CCN(c2ccc(NC(=O)Nc3nc4ccc(-c5ccccc5OC)cc4s3)cc2)CC1	-83.2% (active)	-19.8% (active)	-82.8% (active)	-87% (active)	-83.8% (active)	-98.8% (active)	-85.3% (active)	-86.4% (active)	-79.3% (active)
CC(C)CSc1nc(Nc2ccccc2)c(C#N)c(-c2ccc(F)cc2)n1	67.4%	-16.2% (active)	5.61% (active)	-32.5% (active)	47.7%	80.5%	70.9%	4.45% (active)	84.5%
O=C(O)COc1ccc2c(=O)c3sc4c(=O)c5ccccc5c(=O)c4c3c(=O)c2c1	-75% (active)	-42% (active)	0.0814% (active)	29.8%	54%	-99.6% (active)	-91.4% (active)	-37.6% (active)	-16.2% (active)
CC1(C)[C@@H](O)CC[C@]2(C)[C@H]3CC[C@@H]4[C@H]5[C@H](c6cn(-c7ccccc7)nn6)CC[C@]5(CO)CC[C@@]4(C)[C@]3(C)CC[C@@H]12	88.8%	81.9%	93.1%	89.6%	52.8%	83.7%	79.6%	95.6%	88.7%
O=C1NC(SCc2ccc(F)cc2)=N/C1=C/c1cccc(OCc2ccc(Cl)cc2)c1	72.1%	50.7%	33.4%	-41.2% (active)	77.5%	83%	72%	24.7%	91.2%
N#Cc1ccc(N2Cc3cc(Cl)ccc3OC3=C2C(=O)N(Cc2ccccc2)C3=O)cc1	-44.9% (active)	29.9%	69.1%	-31.7% (active)	21.9%	-31.5% (active)	-35.5% (active)	-91.6% (active)	-44.4% (active)
